About 1,200 (0.35%) of roughly 340,000 compounds were called active. For the sample, actives were picked, then their nearest neighbours and some compounds at random. Unmarked numbers belong to inactive results.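 The calls were made as follows: active = potentiation over 3 SD above the plate norm (cut at about 30% in these data); inactive = the rest.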

This is an account of results in PubChem BioAssay AID485347 (National Center for Advancing Translational Sciences (NCATS), 2010).

D(2) dopamine receptor (Homo sapiens), sequence (P14416 whole entry, looked up): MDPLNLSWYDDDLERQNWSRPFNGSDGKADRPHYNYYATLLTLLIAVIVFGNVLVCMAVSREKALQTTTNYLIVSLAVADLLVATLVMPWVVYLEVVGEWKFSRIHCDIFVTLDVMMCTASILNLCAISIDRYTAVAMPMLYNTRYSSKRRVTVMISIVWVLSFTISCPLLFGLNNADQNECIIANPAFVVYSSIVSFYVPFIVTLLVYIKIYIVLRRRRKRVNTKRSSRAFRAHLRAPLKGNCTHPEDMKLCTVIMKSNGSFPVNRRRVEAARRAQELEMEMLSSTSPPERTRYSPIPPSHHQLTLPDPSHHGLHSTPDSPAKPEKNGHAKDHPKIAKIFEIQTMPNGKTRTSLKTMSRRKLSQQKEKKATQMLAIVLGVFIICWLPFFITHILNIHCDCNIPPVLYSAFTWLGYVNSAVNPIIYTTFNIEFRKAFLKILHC

The test has as its target D(2) dopamine receptor (Homo sapiens) (UniProt P14416). Description: HTS Assay for Positive Allosteric Modulators of the Human D2 Dopamine Receptor: Primary Screen for Potentiators. Also: 0% is about no effect. The following applies: HEK293 T-REx D2, calcium flux, EC20 dopamine potentiation; at 10 µM; hits give high values. From the text:
NIH Chemical Genomics Center [NCGC] NIH Molecular Libraries Probe Centers Network [MLPCN] MLPCN Grant: NS064831-01 Assay Submitter (PI): David Sibley Dopamine receptors (DARs) are involved in the etiology and/or therapy of a number of neuropsychiatric and endocrine disorders. For instance, all receptor-based antiparkinsonian drugs work via stimulating the D2 DAR subtype whereas all FDA-approved antipsychotic agents are antagonists of this receptor. […] There are three different types of allosteric modulators that we are seeking, two of which will stimulate or augment receptor signaling, allosteric agonists and potentiators, while the third, allosteric antagonists, will attenuate receptor signaling. The present primary screening assay measures compound potentiation of an EC20 dopamine response by tracking calcium flux in a […], inducible Hek293 Trex D2 cell line.
Freshly passaged cells are plated in 1536 well black, clear bottom plates at a density of 4000 cells/well in 3 ul of complete media containing 1x tetracycline inducer. After an overnight incubation at 30 C in 5% CO2, cells are loaded with 2 ul of the no wash Calcium Assay Kit (ABD Bioquest) and incubated at room temperature for 30 to 90 minutes. A 10 cycle (1 second/cycle) baseline measurement is taken and then the FDSS online 1536 pintool delivers 23 nl of compound library (as well as dopamine controls) to the plate. The plate is measured for kinetically at 1 cycle/sec for 180 seconds and is considered to be the agonist portion of the assay (eg, compounds which activate a positive calcium response during this portion are flagged as potential agonists). Following the 180 second read, 1 ul of an EC20 of dopamine is delivered by an onboard pipette head. Measurements are taken kinetically for an additional 180 seconds.
(In general: Calcium assays in cells follow changes in intracellular calcium, usually with a dye or a luminescent sensor.)
Turning to `COC(=O)C(c1ccccc1)N1CCCCCC1` (stereo not given), the potentiation was 5.6%.

With `O=C(NCC(c1cccnc1)N1CCN(c2ccccc2)CC1)Oc1ccccc1` (stereo not given), the potentiation was 43.6% (active).

For `Cc1ccc(NC(=O)N(Cc2ccc3c(c2)OCO3)C2CCN(Cc3ccccc3)CC2)cc1F`, the potentiation was 2.88%.

For the molecule `Cc1cccc(Cn2cccc(C(=O)Nc3ccc4c(c3)OCCO4)c2=O)c1`, the potentiation was -8.38%.

For the molecule `COc1ccccc1N1CCN(C(CNC(=O)Oc2ccccc2)c2cccnc2)CC1` (stereo not given), the potentiation is -0.508%.
